# Experimental data reported in PMC4336329 (PLoS ONE, 2015).
# Hit rate of the full screen: of about 310,000 compounds, about 14,000 (4.5%) showed an effect of 50% or more. The effect is printed as a negative number. What follows is part of a selection rich in strong results, with near analogues and random picks from the rest.
# Biological target: human ether-à-go-go-related gene (hERG) potassium channel (human, UniProt Q12809)
# Test: primary screen, population patch clamp on CHO cells stably expressing hERG; higher = less effect of the substance
# 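Further: peak tail current of the secondary pulse compared with the same well before compound.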
# Sequence of human ether-à-go-go-related gene (hERG) potassium channel (Q12809 whole entry, looked up): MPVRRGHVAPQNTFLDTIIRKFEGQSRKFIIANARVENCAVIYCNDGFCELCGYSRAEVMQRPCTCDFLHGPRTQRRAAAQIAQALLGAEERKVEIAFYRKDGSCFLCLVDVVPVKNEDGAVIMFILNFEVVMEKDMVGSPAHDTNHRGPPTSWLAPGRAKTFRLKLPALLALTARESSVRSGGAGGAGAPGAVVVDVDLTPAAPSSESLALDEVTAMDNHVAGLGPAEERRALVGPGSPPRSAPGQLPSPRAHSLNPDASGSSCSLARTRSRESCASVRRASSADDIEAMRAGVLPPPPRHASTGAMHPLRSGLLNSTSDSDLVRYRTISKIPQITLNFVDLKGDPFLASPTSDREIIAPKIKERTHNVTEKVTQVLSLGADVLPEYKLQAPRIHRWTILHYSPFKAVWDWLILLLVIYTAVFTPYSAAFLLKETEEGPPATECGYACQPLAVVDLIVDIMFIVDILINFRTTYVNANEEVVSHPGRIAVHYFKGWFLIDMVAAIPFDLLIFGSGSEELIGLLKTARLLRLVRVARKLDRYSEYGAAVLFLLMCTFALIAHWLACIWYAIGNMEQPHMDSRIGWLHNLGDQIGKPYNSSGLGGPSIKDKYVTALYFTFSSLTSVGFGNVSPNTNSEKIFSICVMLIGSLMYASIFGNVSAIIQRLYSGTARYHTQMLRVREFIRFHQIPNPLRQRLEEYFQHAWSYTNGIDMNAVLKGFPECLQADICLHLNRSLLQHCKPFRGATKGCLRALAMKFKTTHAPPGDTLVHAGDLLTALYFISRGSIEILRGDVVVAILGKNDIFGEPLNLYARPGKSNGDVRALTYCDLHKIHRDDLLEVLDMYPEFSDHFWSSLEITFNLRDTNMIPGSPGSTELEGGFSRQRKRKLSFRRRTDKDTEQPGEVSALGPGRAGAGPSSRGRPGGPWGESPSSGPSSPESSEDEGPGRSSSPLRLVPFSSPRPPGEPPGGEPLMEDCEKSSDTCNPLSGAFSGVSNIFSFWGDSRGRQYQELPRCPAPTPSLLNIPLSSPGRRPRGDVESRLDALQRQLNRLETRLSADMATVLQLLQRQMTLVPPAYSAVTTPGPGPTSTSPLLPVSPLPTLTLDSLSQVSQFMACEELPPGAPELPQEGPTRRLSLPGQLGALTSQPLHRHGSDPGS
row,Structure (SMILES),"hERG current change (%, negative = inhibition) at 10uM [%]"
1,Cc1ccc(N2CCN(c3ccc(C)cc3)C2c2cccnc2)cc1,17.6
2,CCCN1CCC(=O)N([C@H](CSc2ccc(Br)cc2)c2ccccc2)CC1,-76.2
3,Cc1ccccc1C(=O)NC(=S)Nc1ccc2[nH]c(=O)[nH]c2c1,23.1
4,Cc1ccc(NC(=O)/C(=C/c2ccncc2)NC(=O)c2ccccc2)cc1,-9.82
5,O=C(CSc1nnc(NC(=O)c2ccccc2F)s1)Nc1ccccc1F,30.9
6,COc1cccc(NC(=S)N(Cc2ccc(C)cc2)Cc2ccccn2)c1,-30.2
7,CCOc1ccc(S(=O)(=O)n2cc(-c3ccccc3)c(N)n2)cc1,5.5
8,O=c1nc2ccccc2c2n1CC(CN1CCN(C(c3ccccc3)c3ccccc3)CC1)N2 (stereo not drawn),-81.4
9,O=C(c1cccs1)N1CCN(Cc2ccccc2[N+](=O)[O-])CC1,-17.7
10,CCCCn1c(SCC(=O)NNC(=O)c2ccco2)nnc1-c1ccco1,4
11,COc1ccc(/C=N/n2cnnc2SCc2ccccc2)cc1,-2.99
12,COc1ccc(N2CC(C(=O)Nc3nc4ccc(F)cc4s3)CC2=O)c(OC)c1 (stereo not drawn),-56.3
13,Cc1ccc(NC(=O)COc2ccc(CCO)cc2-n2nc3ccccc3n2)cc1C,6.89
14,COC(=O)CCC(=O)NC(=S)Nc1cc(Cl)ccc1Cl,10.5
15,O=C(O)c1ccccc1C(=O)N1N=C(c2ccccc2)CC1c1ccccc1O (stereo not drawn),6.81
16,COC(=O)c1c(NC(=O)c2ccco2)sc2c1CCN(C(C)=O)C2,-2.22
17,Cn1c(-c2ccc(F)cc2)cnc1SCC(=O)N1CCCc2ccccc21,-24.8
18,CN(C)S(=O)(=O)c1ccc(N2CCCC2)c(C(=O)Nc2ccc(Br)cc2F)c1,3.03
19,COc1ccccc1NC(=S)N(Cc1ccccc1)Cc1cccs1,14.9
20,COc1cc(CN2CCC(Cc3ccccc3)CC2)c([N+](=O)[O-])cc1OC,0.589
21,c1ccc(CSc2nc3ccccc3[nH]2)cc1,17.6
22,N#CCCN1CCN(C(=S)c2ccc(-c3cccc(Cl)c3)o2)CC1,-59.9
23,Cc1cccc(C)c1NC(=O)C(NC=O)c1ccccc1Cl (stereo not drawn),0.855
24,Cc1nnc2c(N3CCN(C(=O)c4ccco4)CC3)nc3ccccc3n12,-33.1
25,C=CCn1c(=O)c2c(nc3n2CCCN3CCc2ccccc2)n(C)c1=O,-19.8
26,OCCN1CCN(Cc2cc(Br)cc(Br)c2O)CC1,-60.8

row,Structure (SMILES),"hERG current change (%, negative = inhibition) at 10uM [%]"
1,CCCCCCN=C(C)c1ccccc1O,20.2
2,CC(=O)C1CCN(Cc2ccccc2)CC1,20.5
3,O=c1c2ccccc2[nH]c(=S)n1CCCn1ccnc1,-0.744
4,Fc1ccc(C2CC(c3ccccc3)Nc3ncnn32)cc1 (stereo not drawn),-45.9
5,COc1ccc(-c2sc(Nc3ccccc3)n[n+]2C)c(C)c1C.[Cl-],-1.19
6,CC1C(=O)NN=C1C(=O)N/N=C/c1cccs1 (stereo not drawn),17.3
7,COc1ccc(NC(=S)N(CCN(C)C)C(C)c2ccncc2)cc1Cl (stereo not drawn),-59.9
8,C=CCOc1cccc(C2C(C(=O)c3ccc(C)o3)=C(O)C(=O)N2CCCn2ccnc2)c1 (stereo not drawn),9.13
9,CC(=O)c1c(N2CCN(c3cccc(Cl)c3)CC2)nc(=S)n(-c2ccccc2)c1C,-68.8
10,CCOC(=O)Nc1ccc(C(=O)/C=C/c2ccccc2)cc1,-7.78
11,Cl.Nc1nc(N2CCCCC2)nc2ccccc12,-45.8
12,CCCCC(=O)Nc1ccc(C(=O)Nc2ccc(OC)cc2[N+](=O)[O-])cc1,-8.04
13,CCC(=O)N1CCN(c2nc3ccc(Br)cc3s2)CC1,-44.2
14,Cn1c(Br)nc2c1c(=O)n(CC(O)COc1ccccc1)c(=O)n2C (stereo not drawn),-1.54
15,CN(C)S(=O)(=O)N1CCN(c2cc(Cl)ccc2Cl)CC1,-8.38
16,Cc1cc(C)c(NC(=O)Nc2ccccc2)c(C)n1,23.4
17,O=C(CN1CCOCC1)Nc1cc([N+](=O)[O-])ccc1Cl,-17
18,CC1(C)CC(=O)C(C=NCCN2CCN(C(=S)Nc3cccc(Cl)c3)CC2)=C(O)C1,-66.3
19,Cn1c(=O)c2c(SCc3cccc(C(F)(F)F)c3)nc(-c3ccco3)nc2n(C)c1=O,-3.88
20,CCC1CCCCN1c1cc(C)nc2cc(-c3cccc(C)c3)nn12 (stereo not drawn),-1.65
21,O=C(OCC(=O)N1N=C(c2ccc(Cl)cc2)CC1c1ccco1)c1ccco1 (stereo not drawn),27.4
22,CCOC(=O)C1=C(CN2CCN(C(=O)OCC)CC2)NC(=O)NC1c1ccc2c(c1)OCO2 (stereo not drawn),-18.4
23,O=C(CN1C(=O)S/C(=C\c2ccccc2Cl)C1=O)NCCCn1ccnc1,-44.5
24,COc1ccccc1NS(=O)(=O)c1cccc(C(=O)NCC(c2ccccc2OC)N2CCCC2)c1 (stereo not drawn),-12.9
25,CC[n+]1c(/C=C/N(C)c2ccccc2)n(-c2ccccc2)c2ccc(-c3nc4ccccc4s3)cc21.[I-],-81.1
